Screening data (PubChem)
Compounds with a hit are over-represented: about 2.2% of the library has one in this group of screens.
GLP1R ag – qHTS of GLP-1 Receptor Agonists; Glucagon-like peptide 1 receptor (Homo sapiens), P43220; HEK293 GLP-1R CRE-luciferase, luminescence, 4-6 h; cells express a hypersensitive GLP-1R form; Potency, µM (series often up to 45.6 µM), usual class: activators; 380,000 compounds, 0.007% hits; AID 624172, 2012
Target sequence (P43220 whole entry, looked up): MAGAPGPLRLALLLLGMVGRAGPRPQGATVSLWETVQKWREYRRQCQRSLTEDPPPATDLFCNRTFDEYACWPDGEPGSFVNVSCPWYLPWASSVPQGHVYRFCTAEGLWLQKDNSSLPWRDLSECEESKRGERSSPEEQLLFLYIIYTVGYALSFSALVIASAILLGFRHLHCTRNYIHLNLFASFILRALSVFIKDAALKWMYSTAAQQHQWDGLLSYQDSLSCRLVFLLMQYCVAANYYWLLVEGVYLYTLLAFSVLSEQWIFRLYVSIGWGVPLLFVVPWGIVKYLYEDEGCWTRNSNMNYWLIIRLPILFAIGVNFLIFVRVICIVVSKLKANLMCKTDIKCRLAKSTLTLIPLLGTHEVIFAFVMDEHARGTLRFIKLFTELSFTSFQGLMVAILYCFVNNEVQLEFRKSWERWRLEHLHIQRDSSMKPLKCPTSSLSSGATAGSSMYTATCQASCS
MmCpn inh – Inhibitors of TCP-1 ring complex (TRiC) of Methanococcus maripaludis (MmCpn): qHTS; Potency, µM (doses to about 76.9 µM), actives largely listed as inhibitors; purified Mm-Cpn ATPase, ADP Transcreener TR-FRET; 330,000 compounds, 0.031% hits; AID 504842, 2011; also: nearly all actives have a fitted effect of over 80% in size
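25 nM Mm-CPN + cpd, 10 min 37°C; + 10 uM ATP, 30 min 37°C; buffer 30 mM Tris pH 7.4, 100 mM KCl, 5 mM MgCl2, 1 mM DTT; Transcreener ADP HTRF detection 30 min RT.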
uPA surface inh – qHTS for Inhibitors of Cell Surface uPA Generation. Potency, µM (series often up to 38.3 µM), most hits filed as inhibitors. 330,000 compounds, 0.31% hits. cell surface uPA generation assay, qHTS; active = well fitted inhibition curve with a large enough effect; inconclusive = small, poorly fitted or top-dose-only effect; inactive = no such curve, though single readings can be large or run the other way; tested in mouse RAW 264.7 cells; also: nearly all actives have a fitted effect of over 55% in size
CCT modulator – High-Throughput Screening for Modulators of Cytosolic Chaperonin Activity; purified chaperonin ATPase assay, HTRF ADP detection, 30 min; AID 651819, 2012; activity change, % (no concentration beside the values), hits read low; 360,000 compounds, 0.3% hits; in the data active = activity change below about -30%
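TRiC (40 or 20 nM final, by batch activity) in 30 mM Tris pH 7.4, 100 mM KCl, 5 mM MgCl2, 1 mM DTT was treated with compound at 76 uM single dose, then 10 uM ATP, 30 min at 37 °C. ADP was read by HTRF Transcreener.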
GLP1R inv ag – qHTS of GLP-1 Receptor Inverse Agonists (Inhibition Mode); 410,000 compounds, 1.6% hits; Glucagon-like peptide 1 receptor (Homo sapiens), P43220; Potency, µM (top dose mostly 38.3 µM), hits mostly inhibitors; AID 624417, 2012; HEK293 GLP-1R CRE-luciferase, luminescence, 24 h; GLP-1R form is constitutively active; also: nearly all actives have a fitted effect of over 55% in size
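Stable HEK293 clone (constitutively active GLP-1R + cAMP-response luciferase); 200 cells/uL plated, 12 h pre-culture, compound 24 hr, 37 deg C/5% CO2; detection reagent 12 min RT; luminescence.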
GLP1R cytotox – qHTS of GLP-1 Receptor Inverse Agonists: Cytotox Screen; HEK293 cAMP-luciferase reporter cells, luminescence, 24 h; Potency, µM (titrated, usually from 38.3 µM), hits mostly inhibitors; 410,000 compounds, 0.13% hits; AID 624418, 2012;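 also: loss of luciferase light is scored as toxicity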
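Luminescence readout: signal drop marks cytotoxicity. Plated cells grew 12 h at 37 °C, 5% CO2, received 23 nL compound for 24 h, then got luciferase reagent, read after 12 min at RT.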
Numbers stand for hits; – = inactive; ? = inconclusive; · = not tested or not shown; [ ] = dose if it differs, or a comment. Unless noted, calls follow the shape of the dose curve; as a rule, active = well fitted curve in the direction sought with a large enough effect; inconclusive = small, poorly fitted or top-dose-only effect, or another doubt; inactive = no such curve, though single readings can be large; an effect the other way counts as inactive or inconclusive.

SMILES | GLP1R ag | MmCpn inh | uPA surface inh | CCT modulator | GLP1R inv ag | GLP1R cytotox
CCCCn1c(N)c(N(CCOC)C(=O)COC(=O)COc2cc(C)c(Cl)cc2C(C)C)c(=O)[nH]c1=O | – | – | – | – | 10µM | –
CCc1cccc2c(-c3ccccc3)nc(SCC(=O)Nc3ccc(OC)cc3)nc12 | · | · | · | · | – | –
Cc1cc(C)c2nc(N(CCCN(C)C)C(=O)c3ccc4c(c3)OCCO4)sc2c1 | – | – | – | – | ? | ?
Cn1nnnc1SCCCNCc1ccccc1OCc1ccc(F)cc1 | · | · | · | · | – | –
Cc1nc(C(=O)N2CCc3c([nH]c4ccccc34)C2c2cc(F)ccc2F)cs1 (stereo not drawn) | ? | – | – | – | 11µM | –
CSCCC(NC(=O)/C(=C/c1ccco1)NC(=O)c1ccco1)C(=O)O (stereo not drawn) | – | · | – | -38 | ? | –
Cc1ccn2c(NC(C)(C)C)c(-c3cccs3)nc2c1 | – | – | – | – | 10µM | ?
Cc1ccc(CNC(=O)c2c(Nc3c(C)cccc3C)sc(C(=O)c3ccccc3)c2N)cc1 | · | · | · | · | 7.1µM | –
Cc1ccc(Cl)cc1-n1ncc2c(NCCc3ccccc3)ncnc21 | · | · | · | · | ? | –
CN(Cc1cccc(F)c1)C(=O)c1cccc(S(=O)(=O)N2CCN(Cc3ccccc3)CC2)c1 | – | – | – | – | ? | –
COc1ccc(-c2cccc(-c3cc(=O)oc4cc(OC)cc(OC)c34)c2)cc1 | – | – | 0.79µM | – | ? | ?
COCCNC(=S)N1CCN(c2nc(-c3ccccc3)cs2)CC1 | – | – | – | – | – | –
Cc1cccc(NC(=S)N/N=C2/CCCCc3ccccc32)c1 | – | – | – | – | ? | –
CC1(C)CC(n2c(NCCO)nc3c(c2=O)C2(CCCC2)Cc2ccccc2-3)CCO1 (stereo not drawn) | – | – | – | – | ? | –
COc1ccc(Cl)cc1NC(=O)C1Cc2cc(S(=O)(=O)N3CCCC3)ccc2N1C(C)=O (stereo not drawn) | – | – | – | – | ? | –
O=C(COc1ccc2c(c1)C(=O)CC1(CCCCC1)O2)NCc1ccccc1 | – | – | – | – | 11µM | –
OC(CNCCc1ccc(Cl)cc1)COc1ccc2ccccc2c1 (stereo not drawn) | – | – | – | – | ? | ?
CCn1cc(S(=O)(=O)c2cc(C)cc(C)c2)c(=O)c2cc(F)c(N3CCN(c4ccccc4)CC3)cc21 | · | · | · | · | – | –
CCN1C(=O)N[C@@H](c2cccc(C(F)(F)F)c2)C(C(=O)OC)=C1C | – | · | – | – | – | –
CC(C)CC(=O)NC(c1ccccc1Cl)c1c(O)ccc2ccccc12 (stereo not drawn) | – | – | – | – | 8.91µM | –
Cc1cc(C)c2nc(NNC(=O)c3ccc(S(=O)(=O)N4CC(C)CC(C)C4)cc3)sc2c1 (stereo not drawn) | – | – | ? | – | – | –
COc1ccc(S(=O)(=O)N(CC(=O)Nc2cccc(C(F)(F)F)c2)c2ccc(C)cc2)cc1 | – | · | · | · | 10µM | –
COc1cccc(C(C)N(C)Cc2nc(COc3ccccc3)no2)c1 (stereo not drawn) | – | – | – | – | 10µM | –
O=C(/C=C/NNC(=O)c1ccccc1)c1ccccc1 | – | – | – | – | ? | 3.2µM
CCOC(=O)N1CCN(C(=O)Cn2nc(-c3ccc(Cl)cc3)ccc2=O)CC1 | – | – | – | – | ? | –
SMILES | GLP1R ag | MmCpn inh | uPA surface inh | CCT modulator | GLP1R inv ag | GLP1R cytotox
O=C(CCCCCCCCC#CI)Oc1ccccc1 | – | · | · | · | · | ·
COC(=O)c1sccc1NC(=O)CNC(=O)c1ccccc1 | – | – | – | -75.9 | – | –
O=[N+]([O-])c1ccccc1Oc1ccc(C(F)(F)F)cn1 | – | – | – | – | – | –
Cn1ccc2cc(-c3ccc4ncnc(NCc5cccs5)c4c3)ccc21 | – | ? | 7.94µM | · | · | ·
Cc1cccc(OCCCCn2c(C3CC(=O)N(c4ccc(C)cc4C)C3)nc3ccccc32)c1 (stereo not drawn) | · | · | · | · | 13µM | –
CCOC(=O)CCC(=O)OC1C(OC2C(C)C(OC3CC(C)(OC)C(O)C(C)O3)C(C)C(=O)OC(CC)C(C)(O)C(O)C(C)C(=O)C(C)CC2(C)O)OC(C)CC1N(C)C (stereo not drawn) | – | · | · | · | · | ·
O=C(NNc1cc(Cl)ccc1Cl)C1CCC1 | – | – | – | – | 3.16µM | –
Cc1cc(C)nc(SCNC(=O)c2ccc(F)cc2)n1 | – | – | – | -32 | ? | ?
COC(=O)c1ccc(/C=N/OCC(=O)NC2CCCC(C)C2C)cc1 (stereo not drawn) | – | – | – | – | ? | –
Cc1cccc(N2CCN(C(=O)c3ccc(Cl)c(S(=O)(=O)N4CCc5ccccc5C4)c3)CC2)c1C | – | – | – | – | 7.1µM | –
COC(=O)c1c(C(=O)OC)c2c(-c3ccccc3)cc3cccc1n32 | – | · | · | – | 8.9µM | –
COc1cc(OC)c2c(-c3cccc(-c4cccc(C)c4)c3)cc(=O)oc2c1 | – | – | 3.2µM | – | ? | –
CN(C1CCCCC1)S(=O)(=O)c1ccc(NC(=O)c2ccc(Br)o2)cc1 | – | – | – | – | 7.08µM | –
COc1ccc(S(=O)(=O)N2CCCCC2)cc1NCC(=O)Nc1ccc(C)cc1 | – | – | – | – | 8.91µM | –
CCN1CCCC1CNC(=O)c1ccc(Sc2ccc(F)cc2)c([N+](=O)[O-])c1 (stereo not drawn) | – | – | – | – | ? | –
Cc1ccc(N(Cc2cccs2)C(=O)C(C)Oc2ccc(Cl)c(C)c2)cc1 (stereo not drawn) | · | · | · | · | ? | –
CN(Cc1ccccc1)CC(O)COc1ccc(CNCc2ccc(Cl)s2)cc1 (stereo not drawn) | – | – | – | – | 4.47µM | –
CCOC(=O)c1cc(-c2ccccc2)n(-c2cccc(C(=O)N(C)c3ccc(C)cc3)c2)c1C | · | · | · | · | ? | –
O=c1nc(SCc2c(F)cccc2Cl)nc(-c2ccccc2)[nH]1 | – | – | – | -31 | – | –
COc1ccc(NC2=NC(=S)N(c3ccccc3C)C23CCCCC3)cc1 | – | – | – | – | 7.9µM | –
CCN(c1ccccc1)S(=O)(=O)c1ccc(Cl)c(NC(=O)CN2CCCCCC2)c1 | – | – | – | – | 1.6µM | –
NC(=S)NN=C1c2cc(OCCN3CCOCC3)ccc2-c2ccc(OCCN3CCOCC3)cc21 | – | – | – | – | 7.9µM | 1.4µM
COc1ccc(C(=O)N(C)Cc2cnn(Cc3ccccc3)c2)cc1S(=O)(=O)N1CCOCC1 | – | – | 2µM | – | ? | –
COc1ccc(-n2ncc(C(=O)N3CCN(Cc4ccccc4)CC3)c2C2CCN(C(=O)OC(C)(C)C)CC2)cc1 | · | · | · | · | – | –
COc1cc(/C=C2\CCC/C(=C\c3ccc(O)c(OC)c3)C2=O)ccc1O | – | – | – | – | ? | 8.91µM
COC(=O)C1=C(C)N(c2ccc(OC)cc2)C(C)=C(C(=O)OC)C1c1ccccc1 | – | – | – | – | 8.9µM | –
O=C(Nc1ccc(F)cc1F)Nc1csc2ccccc12 | – | – | – | – | 10µM | –
